HIF act – HIF pathway transcriptional activation. activation, % at 7.5 µM (by protocol). actives 0.32% (n = 300,000). AID 1910. U2OS HRE-luciferase reporter, luminescence; normalized: DMSO 0%, desferrioxamine 100%;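 active = mean activation of at least 10% of the iron chelator positive control signal, with at least half of replicates also reaching 10%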
CFTR F508del cor – correctors of CFTR F508del function in bronchial epithelial cells | CFBE cells, YFP halide quenching; stimulated with forskolin plus potentiator P3; % fluorescence drop versus neutral controls | activity (quench increase), % at 7.58 µM | actives 0.36% (n = 350,000);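 active = mean added fluorescence quench of at least 8% versus neutral control, with both replicates also reaching 8%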;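 also: cells transiently co-express mutant CFTR-F508del with the halide-sensitive YFP; corrector assay measuring rescue of mutant channel to the surface after 24 h compound exposure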
697 NFkB inh – lowers PMA/ionomycin-induced NF-kB signal in 697 B cells | 697 B-cell NF-kB luciferase reporter, 16 h | inhibition, % at 4 µM | actives 0.33% (n = 330,000) | AID 435022; in the data active = inhibition above about 35%
Jurkat NFkB inh – inhibitors of the PMA/ionomycin-induced NF-kB reporter in Jurkat cells; PMA/ionomycin-induced NF-kB luciferase reporter, luminescence; inhibition, % at 4 µM; actives 0.53% (n = 330,000); AID 435003; in the data active = inhibition above about 50%
Jurkat NFkB conf – lowers PMA/ionomycin-induced NF-kB signal in Jurkat cells; shares compounds with Jurkat NFkB inh; Jurkat NF-kB luciferase, 16 h; inhibition, % at 4 µM; actives 27% (n = 2,700);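 active = inhibition reaching about 45% at 4 µM in either replicate, limit read from the data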;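 also: plate controls were PMA/ionomycin stimulated DMSO wells for no effect and unstimulated DMSO wells for full effect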
Starred values were filed as active, the others as inactive; . = no result shown. Only some compounds are listed: those with a hit (about 0.93% of all), similar ones and a draw of the others.

SMILES	HIF act	CFTR F508del cor	697 NFkB inh	Jurkat NFkB inh	Jurkat NFkB conf
Cc1ccc(NC(=O)CSc2nc3ccccc3c3nc4ccccc4n23)cc1	0	.	3	73*	39
C[C@@H]1CN([C@@H](C)CO)C(=O)c2cc(-c3cccnc3)cnc2O[C@@H]1CN(C)Cc1ccccc1	.	0	.	.	.
COc1ccccc1-c1cnc2c(c1)C(=O)N([C@@H](C)CO)C[C@@H](C)[C@H](CN(C)C(C)=O)O2	.	-2	.	.	.
CCOc1ccc(N(CC(=O)Nc2ccccc2OCC)S(=O)(=O)c2c(C)noc2C)cc1	1	7	-25	57*	62*
COc1ccc2[nH]c3c(C)c4ccncc4c(C)c3c2c1	-2	16*	-142	52*	4
Cc1c(C(=O)NC2=NCCS2)oc2ccccc12	0	0	-123	-169	-97
COc1ccccc1CN1[C@@H](CO)[C@@H](c2ccccc2)C12CN(C(=O)c1ccccn1)C2	.	3	.	.	.
COc1ccc(C(C)=O)cc1COc1cccnc1[N+](=O)[O-]	4	4	-18	55*	1
COc1ccc(C2=NN(C(C#N)c3ccc(OC)c(OC)c3)C(c3ccccc3)C2)cc1 (stereo not drawn)	4	.	-224	-155	-108
N=c1c(C(=O)NC2CCCCC2)cc2c(=O)n3ccccc3nc2n1CCc1ccccc1	0	1	4	58*	-51
Oc1ccc2ccccc2c1/C=N/Nc1nnc(-c2ncc[nH]2)c2ccccc12	82*	.	-7	71*	77*
Cc1ccc(N2C(=O)c3cccc4c(N)ccc(c34)C2=O)c2cccnc12	0	-4	-213	75*	43
CCCNC(=O)c1ccc(-c2nc3ccccc3s2)s1	-1	.	-58	-161	-95
CCOc1ccc(OCc2cccc(C(=O)N3CCOCC3)c2)cc1	-3	.	23	53*	30
CCC(C)(C)NC(=S)Nc1ccc(-c2nc3ccc(C)cc3s2)cc1	0	.	-157	-175	-128
O=C(CSCc1ccccc1Cl)Nc1ccc2c(c1)OCCO2	2	.	-32	-162	-89
Cc1ccc(NC(=O)c2cc3ccccc3o2)nc1	0	4	-197	-170	-107
Cc1ccc(S(=O)(=O)NCC2CCCO2)cc1 (stereo not drawn)	0	-2	0	-5	.
COc1ccc(C#Cc2cnc3c(c2)C(=O)N([C@@H](C)CO)C[C@@H](C)[C@@H](CN(C)C(=O)Nc2cccc(OC)c2)O3)cc1	.	4	.	.	.
CSc1ccc(CN2CCN(C(=O)c3ccc([N+](=O)[O-])cc3)CC2)cc1	0	-1	-27	53*	32
CO[C@H]1CN(C)C(=O)c2ccc(NC(=O)c3ccccc3)cc2OC[C@H](C)NC[C@@H]1C	.	-1	.	.	.
COc1ccc(C(=O)/C=C/C(=O)N(CC(=O)NC2CCCCC2)Cc2ccccc2)c(O)c1	-8	-5	.	.	.
OC(c1cc(-c2ccc(C(F)(F)F)cc2)nc(C(F)(F)F)c1)C1CCCCN1 (stereo not drawn)	-2	-3	-22	52*	18
COc1ccccc1N1CCN(C(=O)c2ccc3[nH]c(C)c(C)c3c2)CC1	0	8	8	54*	17
Cc1ccc(/C=C2\CCC3=C2OC(N)=C(C#N)C3c2ccc(C)cc2)cc1 (stereo not drawn)	0	.	-9	-17	.
SMILES	HIF act	CFTR F508del cor	697 NFkB inh	Jurkat NFkB inh	Jurkat NFkB conf
Cc1sc2ncnc(NC3CCN(Cc4ccccc4)CC3)c2c1C	0	4	-12	53*	43
CCc1cc2c(=O)nc3n(c2s1)Cc1ccccc1/C3=C(/O)c1cccc([N+](=O)[O-])c1	1	.	-108	69*	51*
C=CCSc1nc2ccccc2n1C(=O)/C=C/c1cc(OC)c(OC)c(OC)c1	0	-6	-64	64*	40
Clc1ccc(-c2nnc(-c3ccccc3)o2)c(Cl)c1	-2	.	-242	-163	-75
Cc1cccc(-c2noc(-c3ccc(Cl)cc3[N+](=O)[O-])n2)c1	1	.	-187	-161	-103
Cc1ccc(C(=O)c2cc([N+](=O)[O-])ccc2N2CCCCC2)cc1	0	.	32	56*	53*
CCCCC(=O)NC(c1cccc([N+](=O)[O-])c1)c1ccc2cccnc2c1O (stereo not drawn)	.	7	.	.	.
COC(=O)c1ccccc1NC(=O)c1c(O)c2c([nH]c1=O)CCCC2	-2	.	-9	-10	.
N/C(=N\OC(=O)c1ccccc1Cl)c1cccc([N+](=O)[O-])c1	2	0	-235	-172	-101
CSc1nc(N)n2nc(-c3ccc(Cl)cc3)cc2n1	1	0	-206	-165	-90
COc1ccc(CN2CCNC(=O)C2CC(=O)NC2CCCCC2)c(OC)c1 (stereo not drawn)	-2	1	14	-7	.
O=C(N/C=C/c1ccccc1)c1ccccc1	4	1	-196	-176	15
O=C(Nc1ccc(N2CCCCCC2)cc1)c1ccc[nH]1	.	0	-110	-199	-37
CCCNC(=O)N(C)C[C@H]1Oc2ncc(-c3ccncc3)cc2C(=O)N([C@H](C)CO)C[C@H]1C	.	-1	.	.	.
Cc1ccc(OCCCNCCO)c(Br)c1	1	.	-8	81*	35
N#Cc1cc2c(nc1SCc1nc3ccccc3[nH]1)CCC2	1	.	-131	-169	-56
CO[C@H]1CN(C)C(=O)c2cc(NC(=O)NC3CCCCC3)ccc2OC[C@H](C)N(CC2CC2)C[C@@H]1C	.	1	.	.	.
Clc1cccc(Cl)c1/C=C/c1nc2ccccc2[nH]1	2	.	-111	-159	-103
C/C(=N\Nc1nncc2ccccc12)c1cccc(OC(F)F)c1	1	-1	-202	-153	-81
Brc1ccc(-c2nc3ccccc3s2)s1	2	.	-170	-164	-102
O=C(Cc1cn2ccsc2n1)Nc1nc2c(s1)CCCC2	0	.	-1	-7	.
O=C(CN1C(=O)c2ccccc2S1(=O)=O)NCc1ccccc1Cl	.	-3	-17	7	.
C[C@@H]1CCCCO[C@@H](CN(C)Cc2ccc(Cl)c(Cl)c2)[C@@H](C)CN([C@@H](C)CO)C(=O)c2cc(NS(=O)(=O)c3ccccc3)ccc2O1	.	1	.	.	.
CCN(CC)CCCNc1ccc(-c2nnc(-c3ccc(OCC(C)C)cc3)o2)cn1	-4	-1	-45	60*	26
COc1ccccc1N1CCN(C(=O)c2oc3ccc(Br)cc3c2C)CC1	.	5	-25	66*	6
C/C(=N\NC(=O)c1c(Cl)c(C)nn1C)c1ccc(NC(=O)C2CCC2)cc1	3	11*	2	62*	17
O=C(c1ccc(Br)cc1)c1cc([N+](=O)[O-])ccc1N1CCOCC1	1	12*	-43	72*	51*
C[C@@H]1CN([C@H](C)CO)S(=O)(=O)c2ccc(-c3ccncc3)cc2O[C@H]1CN(C)C(=O)C1CCC1	.	2	.	.	.
Nc1ccc(-c2nc3cc([N+](=O)[O-])ccc3o2)cc1	2	-1	-172	-180	-114

High-throughput results: PubChem, several laboratories
